Compound activity: PubChem, National Center for Advancing Translational Sciences (NCATS)
Most compounds without a hit are left out; they make up all but 9.2% or so of the library.
ELG1 genotoxic: induces genotoxicity in HEK293T cells with luciferase-tagged ELG1; HEK293T ELG1-luciferase reporter, luminescence, 16 h; Potency, µM (series often up to 46 µM), for the others: at the top dose activity change, positive = activation, hits mostly activators; 330,000 tested, 1.3% active; AID 504466; further: % of control where 0% means no effect; nearly all actives have a fitted effect of over 60% in size
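HEK293T cells expressing luciferase-tagged ELG1 were exposed to compound or DMSO vehicle for 16 hr at 37 °C and 5% CO2. Luciferase activity was then measured with ONE-Glo after 30 min at room temperature.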
ELG1 DNA repair: ELG1-dependent DNA repair inhibition; 330,000 tested, 2.3% active; AID 504467; HEK293T ELG1-luciferase reporter, luminescence, 16 h; DNA damage induced by 5-fluorouridine; Potency, µM (top dose mostly 46.1 µM), inactives show at the top dose activity change, negative = inhibition, usual class: inhibitors; further: on the % scale 0 is the no-effect control and ±100 the full control effect; nearly all actives have a fitted effect of over 55% in size
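HEK293T cells expressing luciferase-tagged ELG1 (2,000/well) received 5-Fluorouridine plus compound or DMSO for 16 hr at 37 °C. Luciferase was read by ONE-Glo luminescence after 30 min at room temperature.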
Rab9 prom act: activators of Rab9 promoter; Huh7 Rab9 promoter-luciferase reporter, luminescence, 24 h; Potency, µM (highest dose often 9.22 µM), for the others: top-dose activation, negative = inhibition, most hits filed as activators; 320,000 tested, 2.8% active; AID 485297; further: % of control where 0% means no effect; nearly all actives have a fitted effect of over 60% in size
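Quantitative HTS format; Huh7 Rab9-luciferase reporter cells (1500/well) receive compound 2 h post-plating, incubate 24 h at 37 °C, then get luciferase reagent for 10 min before luminescence reading.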
NPC1 prom act: activates the NPC1 promoter; Huh7 NPC1 promoter luciferase reporter, 24 h; Potency, µM (highest dose often 9.22 µM), for inactives: at the highest dose activation, hits mostly activators; 320,000 tested, 2.4% active; further: % of control where 0% means no effect; nearly all actives have a fitted effect of over 60% in size
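Compounds in DMSO were transferred onto Huh7 NPC1-luciferase reporter cells pre-incubated 2 h; after 24 h at 37 °C, Amplite reagent was dispensed and luminescence recorded 10 min later.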
FLuc modulator: inhibits or activates purified firefly luciferase, miR-21 counter-screen. AID 588342. purified FLuc, Km substrates, luminescence inhibition. P08659. Potency, µM (series often up to 57.5 µM), for inactives: at the highest dose activity change, negative = inhibition, actives largely listed as inhibitors. 360,000 tested, 6.9% active;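 further: plate controls were vehicle for no effect and reference inhibitor for full effect; nearly all actives have a fitted effect of over 55% in size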
Target sequence (P08659 whole entry, looked up): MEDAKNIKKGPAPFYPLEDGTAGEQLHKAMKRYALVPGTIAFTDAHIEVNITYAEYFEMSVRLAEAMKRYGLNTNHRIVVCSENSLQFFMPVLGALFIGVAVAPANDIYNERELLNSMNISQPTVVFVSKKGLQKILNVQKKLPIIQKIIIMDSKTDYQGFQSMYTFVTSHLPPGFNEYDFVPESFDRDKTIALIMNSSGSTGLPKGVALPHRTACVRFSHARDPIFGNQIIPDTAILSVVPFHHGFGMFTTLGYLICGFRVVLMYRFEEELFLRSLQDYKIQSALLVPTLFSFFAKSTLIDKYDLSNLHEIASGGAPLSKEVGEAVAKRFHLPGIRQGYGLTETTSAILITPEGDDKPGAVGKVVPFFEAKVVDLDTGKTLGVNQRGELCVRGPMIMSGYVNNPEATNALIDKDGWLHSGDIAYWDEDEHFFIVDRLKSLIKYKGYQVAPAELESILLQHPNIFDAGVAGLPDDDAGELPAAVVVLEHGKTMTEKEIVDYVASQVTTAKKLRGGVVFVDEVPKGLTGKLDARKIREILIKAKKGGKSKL
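Biochemical qHTS of compounds, final roughly 60 µM downward over six points, against 10 nM purified firefly luciferase using Km concentrations of substrates (10 uM D-luciferin, 10 uM ATP) in Tris acetate pH 7.5 buffer; luminescence output.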
SMN2 splice enh: SMN2 splice variant enhancement; HEK293 SMN2-luciferase splicing reporter, luminescence, 30-36 h; Potency, µM (titrated, usually from 46.1 µM), for the others: top-dose activity change, positive = activation, actives largely listed as activators; 210,000 tested, 2.8% active; further: % of control where 0% means no effect; nearly all actives have a fitted effect of over 55% in size
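qHTS luciferase splicing reporter: luminescence rises when SMN2 exon 7 is included in transfected HEK293 cells. Compound exposure lasted 30-36 h at 37C, with 4.5 mM final sodium butyrate as control, followed by a ONE-Glo read.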
Starred values were filed as active, the others as inactive; ? = inconclusive; nt = no result shown; [ ] = another dose, or the depositor's remark. The call rests on the fitted dose curve; in most records, active means well fitted curve in the direction sought with a large enough effect; inconclusive means small, poorly fitted or top-dose-only effect, or another doubt; inactive means no such curve, though single readings can be large; an effect the other way counts as inactive or inconclusive. Potency means the concentration at half of the fitted maximal effect.

SMILES | ELG1 genotoxic | ELG1 DNA repair | Rab9 prom act | NPC1 prom act | FLuc modulator | SMN2 splice enh
CN1CCc2c(sc(NC(=O)c3ccc4ccccc4c3)c2C(N)=O)C1 | 10µM* | ? | ? | ? | 2.7µM* | nt
O=C(c1ccc([N+](=O)[O-])cc1)N1CCN(C(=O)C2CCCCC2)CC1 | 0% | 0% | 6% | -3% | -1% | nt
CN1C2CCC1/C(=C\c1ccc(F)cc1)C(=O)/C2=C/c1ccc(F)cc1 | 0% | 18µM* | -4% | 4% | -1% | -39%
O=C(NCCC1CCCCN1S(=O)(=O)c1ccc(F)cc1)C(=O)NCc1ccccn1 (stereo not drawn) | 1% | -4% | 0% | 4% | 3% | nt
O=C(/C=C/c1ccc2c(c1)OCO2)Nc1c(C(=O)O)[nH]c2ccccc12 | -2% | 29% | -1% | 8% | 7.6µM* | -1%
COc1cc(-c2noc(CCCC(=O)Nc3cccnc3)n2)cc(OC)c1OC | 1% | -17% | 0% | -2% | -1% | nt
CCN1CCCC1CNC(=O)c1cc2c(C)nc3ccccc3c2o1 (stereo not drawn) | 11% | -1% | -17% | 1% | -2% | -10%
CCC(=O)NC(=S)Nc1cccc(NC(=O)c2ccco2)c1 | -5% | -3% | 3% | 9% | -18% | 8%
CCCCc1nc2ccccc2n2c(-c3ccc(OC)cc3)c3c(=O)n(C)c(=O)n(C)c3c12 | nt | nt | nt | nt | -2% | 8%
O=C(CSc1nc2cccnc2n1Cc1ccccc1)NCc1ccco1 | -4% | 4% | -1% | 3% | -3% | 19%
COc1cc(NC(=O)c2cc(-c3cccc(OC)c3)n[nH]2)cc(OC)c1 | nt | nt | nt | nt | 12µM* | nt
C#CCOCCOCCOCCNc1nc(N2CCN(C(=O)CCCCCCCCCCNC(=O)[C@H](CCCCN)n3cc(C[C@@H](C)CC)nn3)CC2)nc(N2CCN(C(=O)CCCCCCCCCCNC(=O)[C@@H]([C@H](C)O)n3cc(C)nn3)CC2)n1 | -6% | ? | 4% | -6% | 3% | nt
Nc1nonc1-c1nc2ccccc2n1Cc1c(Cl)cccc1Cl | nt | nt | nt | nt | -2% | -14%
Nc1ccc(C(=O)N/N=C/c2cn(Cc3ccccc3)c3ccccc23)cc1 | 0% | -20% | -5% | -3% | 17µM* | nt
COc1ccc(C(=O)Nc2ccc(N3CCN(c4ccc(OC)cc4)CC3)c(C#N)c2)cc1 | 3% | 28% | -1% | 1% | 2% | 10µM*
Cc1cc(C(=O)NCCN2CCN(c3cccc(Cl)c3)CC2)n(-c2ccccc2)n1 | 3% | 8.2µM* | -18% | -5% | -2% | -12%
Cc1ccc2[nH]c(-c3cccc(N)c3)cc2c1 | 2.3µM* | ? | 2.2µM* | 1.8µM* | 4.8µM* | 14µM*
Cc1ccc(-c2csc(NC(=O)c3ccc4c(=O)n5c(nc4c3)CCCCC5)n2)cc1 | -11% | 2.9µM* | -7% | -5% | ? | nt
COCCNC(=O)Cn1c(=O)c2cccn2c2ccc(F)cc21 | nt | nt | nt | nt | -1% | nt
O=c1c2c3c(sc2nc2n1CCCS2)CCCC3 | 26% | ? | ? | ? | 19µM* | 7%
CCOC(=O)c1sc(NC(=O)C2CCC2)cc1C | ? | ? | ? | ? | 12µM* | 16µM*
Cc1ccc(C(=O)COC(=O)COc2ccccc2[N+](=O)[O-])s1 | 0% | 7% | 1% | 0% | -17% | nt
On1c(-c2ccccc2)nc2ccc(Cl)cc21 | 8% | ? | ? | ? | 17µM* | 13µM*
CCOC(=O)c1[nH]c(C)c(C(=O)Nc2ccccc2F)c1C | ? | ? | -7% | -26% | ? | 5µM*
COc1ccc(OC)c(NC(=O)c2oc(=O)c3ccccc3c2-c2ccccc2)c1 | nt | nt | nt | nt | 0% | nt
SMILES | ELG1 genotoxic | ELG1 DNA repair | Rab9 prom act | NPC1 prom act | FLuc modulator | SMN2 splice enh
Cc1cc(C)nc(N2CCCC(C(=O)Nc3nc4ccc(S(C)(=O)=O)cc4s3)C2)n1 (stereo not drawn) | -26% | 16µM* | -1% | -3% | 4% | -24%
Cc1[nH]c(=S)sc1Cc1ccc(F)cc1 | -4% | -9% | -2% | -6% | -6% | -14%
O=c1oc2ccccc2c2oc3cc(O)c(O)cc3c12 | ? | ? | 15% | 11% | 21µM* | -3%
COc1ccc(CCNC(=O)c2cccs2)cc1OC | -2% | -8% | -5% | -5% | -1% | 10%
COc1ccc(C(=O)O)c(O)c1OC | nt | nt | nt | nt | nt | -2%
CC(=O)OC1CC[C@]2(C)C(=CCC3C4CCC(C(C)CCCC(C)C)[C@]4(C)CCC32)C1 (stereo partly drawn) | nt | nt | nt | nt | nt | -2%
COc1ccc(-c2csc(N=C(N)N)n2)cc1 | ? | ? | ? | ? | 15µM* | 29%
CCc1ccc(CNC(=O)c2cnc3sc4cc(OC)ccc4n3c2=O)cc1 | nt | nt | nt | nt | 3% | 4%
Nc1c(Cl)c(Cl)nc(C(=O)N/N=C/c2ccco2)c1Cl | -1% | -14% | 3% | 24% | -3% | nt
CC(C)c1ccc(NC(=O)Nc2csc3c2CCCC3)cc1 | nt | nt | nt | nt | 4.8µM* | -30%
CCOC(=O)Nc1nnc(-c2cccc(OC)c2)s1 | ? | 1% | 3% | 10% | ? | ?
O=C(C[C@@H]1C/C=C/CC[C@H](Cc2ccc(F)cc2)C(=O)OCCNC1=O)N[C@H](CO)Cc1ccccc1 | -9% | ? | nt | nt | nt | nt
COc1ccc(CC(=O)OC(C)C(=O)c2ccc(C)cc2)cc1 (stereo not drawn) | -4% | -22% | -5% | 11% | -2% | nt
O=C(Nc1ccc(Nc2ccccc2)cc1)c1cccc(F)c1 | ? | ? | 4.5µM* | ? | 13µM* | nt
O=C(CCN1C(=O)/C(=C/C=C/c2ccccc2)SC1=S)Nc1nc2ccccc2s1 | 18% | 6% | -2% | -1% | ? | 2%
O/N=C/c1ccccc1OCc1ccccc1Cl | 2% | ? | 1% | 3% | -5% | 1%
COc1ccc(N/C=C/C(=O)c2ccc3c(c2)OCO3)cc1OC | ? | ? | ? | 28% | 2.7µM* | 17%
O=C(Cc1c[nH]c2ccccc12)N1CCN(S(=O)(=O)c2cccc(Cl)c2Cl)CC1 | -5% | ? | -7% | 2% | -2% | nt
CC(=O)Nc1ccc(N/C=C/C(=O)c2ccc(Br)cc2)cc1 | 3% | ? | ? | 25% | -15% | nt
Cc1ccc(C)c(S(=O)(=O)Nc2ccc(-n3cnnn3)cc2)c1 | 2% | -12% | nt | nt | nt | nt
CCCCCN(C(=O)CCC(=O)OCC(=O)c1ccc(CCC)cc1)c1c(N)n(CCCC)c(=O)[nH]c1=O | -6% | -7% | -1% | 1% | 2.7µM* | nt
COc1ccc(C2NN=C(c3ccc(C)cc3)S2)cc1OC (stereo not drawn) | ? | ? | 1.4µM* | 2.2µM* | 2.4µM* | 11µM*
COC(=O)c1cc2ccc(OC)cc2c2cc(OC)c(OC)cc12 | -6% | 13µM* | nt | nt | nt | nt
Clc1ccc(Nc2nc(N3CCOCC3)nc(N3CCOCC3)n2)cc1Cl | 8% | 1.6µM* | -13% | -14% | 0% | nt
